Reference: PubChem BioAssay (Tox21)
Inconclusive results are not listed. The source made the active and inactive calls. Unless noted, the call rests on the fitted dose curve; in most records, active means well fitted curve in the direction sought with a large enough effect in the repeat runs; inconclusive means weak or mixed curves; inactive means flat fitted curve, though single readings scatter.

Tests used:
[1] = qHTS assay to test for compound auto fluorescence at 535 nm (green) in HEK293 cells (AID 720680)
[2] = qHTS assay to test for compound auto fluorescence at 460 nm (blue) in HEK293 cell free culture (AID 720681)
Procedure, shortened: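 Blue fluorescence (Ex 405/Em 460 nm, triamterene-equivalent) was read immediately after pin transfer of compound or DMSO into medium (DMEM, 10% FBS) without cells.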

[3] = qHTS assay to test for compound auto fluorescence at 535 nm (green) in HEK293 cell free culture (AID 720682)
Procedure, shortened: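 Green-label autofluorescence (485 nm excitation, 535 nm emission) measured on compound added to cell-free culture medium (DMEM, 10% FBS). Output is expressed relative to fluorescein.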

[4] = qHTS assay to test for compound auto fluorescence at 590 nm (red) in HEK293 cell free culture (AID 720683)
Procedure, shortened: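 Red-channel autofluorescence of compounds in culture medium (DMEM, 10% FBS), no cells, measured at 540/590 nm. Rose Bengal sodium is the reference fluorophore for equivalence.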

[5] = qHTS assay to test for compound auto fluorescence at 590 nm (red) in HepG2 cell free culture (AID 720684)
Procedure, shortened: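 Steps: dispense MEM/10% FBS medium, no cells; pin compound or DMSO vehicle; read red channel, Ex/Em 540/590 nm. Output given as Rose Bengal sodium equivalents.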

[6] = qHTS assay to test for compound auto fluorescence at 460 nm (blue) in HepG2 cell free culture (AID 720685)
Procedure, shortened: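 Compound (23 nL) or DMSO pinned into cell-free MEM with 10% FBS; blue fluorescence read at 405/460 nm excitation/emission, expressed as auto-fluorescence equivalency to triamterene.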

[7] = qHTS assay to test for compound auto fluorescence at 535 nm (green) in HepG2 cell free culture (AID 720686)
[8] = qHTS assay to test for compound auto fluorescence at 460 nm (blue) in HepG2 cells (AID 720687)
Procedure, shortened: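 Blue-channel autofluorescence (Ex/Em 405/460 nm, triamterene-equivalent) was measured after 1 hr compound exposure at 37 C, 5% CO2. Cells were HepG2, plated overnight at 37 C in MEM plus 10% FBS.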

[9] = target: Glucocorticoid receptor (Homo sapiens) (UniProt P04150); experiment: qHTS assay to identify small molecule agonists of the glucocorticoid receptor (GR) signaling pathway (AID 720691; active means well fitted activation curve with a large enough effect in the signal ratio in the repeat runs, not every such curve was filed as active; the % refers to the signal ratio)
Glucocorticoid receptor (Homo sapiens), sequence (P04150 whole entry, looked up): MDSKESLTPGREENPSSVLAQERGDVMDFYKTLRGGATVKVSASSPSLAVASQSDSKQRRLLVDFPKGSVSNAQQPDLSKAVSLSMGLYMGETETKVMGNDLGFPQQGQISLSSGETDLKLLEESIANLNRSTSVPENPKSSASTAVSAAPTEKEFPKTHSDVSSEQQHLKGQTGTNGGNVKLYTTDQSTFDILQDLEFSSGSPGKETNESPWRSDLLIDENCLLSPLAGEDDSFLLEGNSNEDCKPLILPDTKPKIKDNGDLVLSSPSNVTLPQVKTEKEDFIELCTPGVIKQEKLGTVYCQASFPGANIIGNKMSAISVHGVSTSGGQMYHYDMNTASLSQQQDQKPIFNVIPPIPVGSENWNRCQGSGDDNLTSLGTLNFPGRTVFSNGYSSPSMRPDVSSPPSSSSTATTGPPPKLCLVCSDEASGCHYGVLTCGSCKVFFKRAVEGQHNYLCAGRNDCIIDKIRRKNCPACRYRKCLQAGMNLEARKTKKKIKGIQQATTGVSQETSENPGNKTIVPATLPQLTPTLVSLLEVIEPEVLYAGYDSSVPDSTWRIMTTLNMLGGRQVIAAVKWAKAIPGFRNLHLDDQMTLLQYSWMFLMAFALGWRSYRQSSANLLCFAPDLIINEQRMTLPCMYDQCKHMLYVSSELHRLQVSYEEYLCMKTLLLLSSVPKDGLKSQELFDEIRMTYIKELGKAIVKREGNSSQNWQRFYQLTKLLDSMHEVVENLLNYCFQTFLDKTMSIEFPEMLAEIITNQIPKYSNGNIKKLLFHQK
Procedure, shortened: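 Reporter read-out: fluorescence intensity following 2 h room-temperature LiveBLAzer B/G FRET substrate loading. Prior step: GR-bla HeLa cells held 4 h, then treated 18 h at 37 C.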

[10] = target: Glucocorticoid receptor (Homo sapiens) (UniProt P04150); experiment: qHTS assay to identify small molecule antagonists of the glucocorticoid receptor (GR) signaling pathway (AID 720692; active means well fitted inhibition curve with a large enough effect in the signal ratio in the repeat runs, not every such curve was filed as active; the % refers to the signal ratio)
Procedure, shortened: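 Dexamethasone (5 nM final) stimulated a stably integrated GRE-beta-lactamase reporter in HeLa cells during 18 h co-incubation with compounds; signal was quantified as fluorescence intensity of B/G FRET substrate after 2 h.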
On the % scale 0 is the no-effect control and ±100 the full control effect.

CC1COC(=O)O1 (stereo unspecified)
inactive: Potency [1] | Potency [2] | Potency [3] | outcome [4] | outcome [5] | Potency [6] | Potency [7] | Potency [8] | Potency [9] | Potency [10]

CCCOC(=O)c1cc(O)c(O)c(O)c1
inactive: Potency [1] | Potency [2] | Potency [3] | outcome [4] | outcome [5] | Potency [6] | Potency [7] | Potency [8] | Potency [9] | Potency [10]

CCC(C)(Oc1ccc(C2(c3ccc(OC(C)(CC)C(=O)O)cc3)CCCCC2)cc1)C(=O)O (stereo unspecified)
inactive: Potency [1] | Potency [2] | Potency [3] | outcome [4] | outcome [5] | Potency [6] | Potency [7] | Potency [8] | Potency [9]

COC(=O)[C@H]1[C@H]2C[C@@H]3c4[nH]c5cc(OC)ccc5c4CCN3C[C@H]2C[C@@H](OC(=O)c2cc(OC)c(OC)c(OC)c2)[C@@H]1OC
inactive: Potency [1] | Potency [2] | Potency [3] | outcome [4] | outcome [5] | Potency [6] | Potency [7] | Potency [8] | Potency [9]

CC[C@]1(O)C[C@@H]2CN(CCc3c([nH]c4ccccc34)[C@@](C(=O)OC)(c3cc4c(cc3OC)N(C)[C@H]3[C@@](O)(C(=O)OC)[C@H](OC(C)=O)[C@]5(CC)C=CCN6CC[C@]43[C@@H]65)C2)C1
inactive: Potency [1] | Potency [2] | Potency [3] | outcome [4] | outcome [5] | Potency [6] | Potency [7] | Potency [8] | Potency [9]

O=C(O[C@@H]1Cc2c(O)cc(O)cc2O[C@@H]1c1cc(O)c(O)c(O)c1)c1cc(O)c(O)c(O)c1
inactive: Potency [1] | Potency [2] | Potency [3] | outcome [4] | outcome [5] | Potency [6] | Potency [7] | Potency [8] | Potency [9] | Potency [10]

CCc1ccc(C(c2ccc(CC)cc2)C(Cl)Cl)cc1
inactive: Potency [1] | Potency [2] | Potency [3] | outcome [4] | outcome [5] | Potency [6] | Potency [7] | Potency [8] | Potency [9]

CNC1(C)C2CCC(C2)C1(C)C (stereo unspecified)
inactive: Potency [1] | Potency [2] | Potency [3] | outcome [4] | outcome [5] | Potency [6] | Potency [7] | Potency [8] | Potency [9] | Potency [10]

CC(COc1ccccc1)N(CCCl)Cc1ccccc1 (stereo unspecified)
inactive: Potency [1] | Potency [2] | Potency [3] | outcome [4] | outcome [5] | Potency [6] | Potency [7] | Potency [8] | Potency [9]

CCCC(=O)c1ccccc1
inactive: Potency [1] | Potency [2] | Potency [3] | outcome [4] | outcome [5] | Potency [6] | Potency [7] | Potency [8] | Potency [9] | Potency [10]

CCC(CO)(CO)COCC(CC)(CO)CO
inactive: Potency [1] | Potency [2] | Potency [3] | outcome [4] | outcome [5] | Potency [6] | Potency [7] | Potency [8] | Potency [9]

CC(=O)OCC1=C(C(=O)O)N2C(=O)[C@@H](NC(=O)Cc3cccs3)[C@H]2SC1
inactive: Potency [1] | Potency [2] | Potency [3] | outcome [4] | outcome [5] | Potency [6] | Potency [7] | Potency [8] | Potency [9] | Potency [10]

CCN(CC)C(=O)Nc1ccc(OCC(O)CNC(C)(C)C)c(C(C)=O)c1 (stereo unspecified)
inactive: Potency [1] | Potency [2] | Potency [3] | outcome [4] | outcome [5] | Potency [6] | Potency [7] | Potency [8] | Potency [9]

CC(C(O)c1ccc(O)cc1)N1CCC(Cc2ccccc2)CC1 (stereo unspecified)
inactive: Potency [1] | Potency [2] | Potency [3] | outcome [4] | outcome [5] | Potency [6] | Potency [7] | Potency [8] | Potency [9]

CCC(=O)/C=C/C1C(C)=CCCC1(C)C (stereo unspecified)
inactive: Potency [1] | Potency [2] | Potency [3] | outcome [4] | outcome [5] | Potency [6] | Potency [7] | Potency [8] | Potency [9]

O=C(O)c1cc(Cl)cc(Cl)c1
inactive: Potency [1] | Potency [2] | Potency [3] | outcome [4] | outcome [5] | Potency [6] | Potency [7] | Potency [8] | Potency [9]

CCN1CCCC1CNC(=O)c1cc(S(=O)(=O)CC)c(N)cc1OC (stereo unspecified)
inactive: Potency [1] | Potency [2] | Potency [3] | outcome [4] | outcome [5] | Potency [6] | Potency [7] | Potency [8] | Potency [9]

NC(N)=Nc1nc(CSCC/C(N)=N/S(N)(=O)=O)cs1
inactive: Potency [1] | Potency [2] | Potency [3] | outcome [4] | outcome [5] | Potency [6] | Potency [7] | Potency [8] | Potency [9]

Nc1nc2ccccc2[nH]1
inactive: Potency [1] | Potency [2] | Potency [3] | outcome [4] | outcome [5] | Potency [6] | Potency [7] | Potency [8] | Potency [9]

CC1=CC(=O)c2ccccc2C1=O
inactive: Potency [1] | Potency [2] | Potency [3] | outcome [4] | outcome [5] | Potency [6] | Potency [7] | Potency [8] | Potency [9]

COC(=O)/C=C/c1ccccc1
inactive: Potency [1] | Potency [2] | Potency [3] | outcome [4] | outcome [5] | Potency [6] | Potency [7] | Potency [8] | Potency [9]

CCCCCCCCCCCCCCCCCl
inactive: fluorescence, % of fluorescein [1] -0.0655% [at 18.6 µM] | activity change [3] -0.0974% [at 18.6 µM, hits give high values] | fluorescence, % of fluorescent control [4] -0.466% [at 18.6 µM] | fluorescence, % of Rose Bengal [5] -0.0105% [at 18.6 µM] | fluorescence, % of fluorescent control [6] -0.0526% [at 18.6 µM] | fluorescence, % of fluorescein control [7] -0.0406% [at 18.6 µM] | fluorescence, % of fluorescent control [8] -0.0903% [at 18.6 µM] | Potency [9] | Potency [10]

CCOc1ccc2c(c1)C(C)=CC(C)(C)N2
inactive: Potency [1] | Potency [3] | outcome [4] | outcome [5] | Potency [6] | Potency [7] | Potency [8]

O=C(O)CP(=O)(O)O
inactive: Potency [1] | Potency [2] | Potency [3] | outcome [4] | outcome [5] | Potency [6] | Potency [7] | Potency [8] | Potency [9] | Potency [10]
